From PMC4336329 (PLoS ONE, 2015)
The campaign covered roughly 310,000 compounds. About 14,000 (4.5%) showed an effect of 50% or more. Effects have a minus sign here. For the sample, strong results were picked, then their nearest neighbours and some compounds at random.

The compounds below were run against human ether-à-go-go-related gene (hERG) potassium channel (human, UniProt Q12809) (assay: primary screen, population patch clamp on CHO cells stably expressing hERG; higher = less effect of the substance).
human ether-à-go-go-related gene (hERG) potassium channel, sequence (Q12809 whole entry, looked up): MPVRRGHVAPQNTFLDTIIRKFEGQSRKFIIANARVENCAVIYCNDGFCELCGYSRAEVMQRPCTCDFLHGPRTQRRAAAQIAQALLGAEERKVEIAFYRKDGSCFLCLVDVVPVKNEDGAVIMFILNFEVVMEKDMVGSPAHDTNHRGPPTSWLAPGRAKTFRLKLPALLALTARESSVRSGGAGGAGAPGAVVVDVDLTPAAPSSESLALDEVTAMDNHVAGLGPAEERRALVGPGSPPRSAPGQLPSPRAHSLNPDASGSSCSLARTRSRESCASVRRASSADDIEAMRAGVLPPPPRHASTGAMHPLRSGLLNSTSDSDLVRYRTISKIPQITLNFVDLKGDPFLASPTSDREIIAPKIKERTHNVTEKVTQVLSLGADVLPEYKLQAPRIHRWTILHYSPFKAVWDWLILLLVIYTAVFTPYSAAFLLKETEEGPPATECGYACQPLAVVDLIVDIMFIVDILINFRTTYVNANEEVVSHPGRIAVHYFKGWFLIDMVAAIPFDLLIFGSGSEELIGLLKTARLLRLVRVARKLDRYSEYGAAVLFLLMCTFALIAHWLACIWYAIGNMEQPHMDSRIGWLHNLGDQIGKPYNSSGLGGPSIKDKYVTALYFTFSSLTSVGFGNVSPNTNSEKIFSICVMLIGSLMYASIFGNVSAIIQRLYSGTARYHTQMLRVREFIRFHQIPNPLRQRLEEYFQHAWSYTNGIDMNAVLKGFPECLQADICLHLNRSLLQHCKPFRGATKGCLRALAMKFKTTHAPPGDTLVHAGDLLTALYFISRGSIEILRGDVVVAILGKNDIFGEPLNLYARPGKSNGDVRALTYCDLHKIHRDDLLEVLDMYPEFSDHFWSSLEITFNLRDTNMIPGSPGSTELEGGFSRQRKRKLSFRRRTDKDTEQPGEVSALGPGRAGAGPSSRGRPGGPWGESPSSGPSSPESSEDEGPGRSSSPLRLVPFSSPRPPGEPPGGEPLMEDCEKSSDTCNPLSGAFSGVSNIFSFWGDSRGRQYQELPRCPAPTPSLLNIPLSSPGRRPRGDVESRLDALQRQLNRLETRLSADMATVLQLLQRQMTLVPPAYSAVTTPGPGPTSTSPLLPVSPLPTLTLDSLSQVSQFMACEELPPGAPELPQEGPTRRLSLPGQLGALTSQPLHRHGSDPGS
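Further: peak tail current of the secondary pulse compared with the same well before compound.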

Going from `O=C1OC(c2ccc(Br)cc2)=N/C1=C\c1ccco1` to `CN(/N=C/c1ccco1)C1=NS(=O)(=O)c2ccccc21`, the “hERG current change (%, negative = inhibition) at 10uM” value falls from 26.3% to 4.85%.

Compared with `COc1ccc(N2CCN(c3nc(NCCc4ccc(OC)c(OC)c4)nc(OC)n3)CC2)cc1`, `CCOc1nc(NCCc2ccc(OC)c(OC)c2)nc(N2CCN(c3ccc(OC)cc3)CC2)n1` is higher in “hERG current change (%, negative = inhibition) at 10uM” value: -78.3% for the first, -3.79% for the second.

Compared with `COc1ccc(CCNc2nc(N3CCOCC3)nc(N3CCOCC3)n2)cc1OC`, `COc1ccc(CCNC(=O)C2CCN(C(=O)c3ccc(Cl)cc3)CC2)cc1OC` is lower in “hERG current change (%, negative = inhibition) at 10uM” value: 3.45% for the first, 2.77% for the second.

Going from `N=C1C(c2nc(-c3ccc(Cl)cc3)cs2)=C(O)CN1NC(=O)c1ccc(O)cc1` to `COc1ccc(-c2nc3ccccc3o2)cc1NC(=O)c1ccc(Br)o1`, the “hERG current change (%, negative = inhibition) at 10uM” value rises from 4.02% to 4.92%.

Compared with `Cc1ccccc1N1CCN(C2CCCN(C(=O)c3cc[n+]([O-])cc3)C2)CC1` (stereo not shown), `CCn1c(N2CCN(C(=O)c3ccco3)CC2)nc2ccccc21` is lower in “hERG current change (%, negative = inhibition) at 10uM” value: 9.87% for the first, -50.7% for the second.

First: COc1ccc(CN2C(=O)CCC(C(=O)O)C2c2ccccc2)cc1 (stereo not shown)
Second: COc1ccc(OCCn2cnc3ccccc32)cc1
The “hERG current change (%, negative = inhibition) at 10uM” value of the first is higher: 25.6% for the first, 0.789% for the second.

Going from `Cc1cc(=O)n(C)c(=O)n1CCCCOc1cccc([N+](=O)[O-])c1` to `Cc1cc(=O)n(C)c(=O)n1CCCCCOc1cccc([N+](=O)[O-])c1`, the “hERG current change (%, negative = inhibition) at 10uM” value falls from -14.5% to -57.9%.

Compared with `O=C(COc1cccc([N+](=O)[O-])c1)NN1C(=O)c2ccccc2C1=O`, `O=c1c2ccc([N+](=O)[O-])cc2ncn1CCOc1ccccc1` is lower in “hERG current change (%, negative = inhibition) at 10uM” value: -5.95% for the first, -8.16% for the second.

First: Cc1cc(C(=O)COc2cccc([N+](=O)[O-])c2)c(C)n1C1CC1
Second: Cc1cc(=O)n(C)c(=O)n1CCCCCCOc1cccc([N+](=O)[O-])c1
The “hERG current change (%, negative = inhibition) at 10uM” value of the first is higher: -35.7% for the first, -69.3% for the second.

Going from `Cc1cc(=O)n(C)c(=O)n1CCCNc1ccccc1.O=C(O)C(=O)O` to `CCN(C(=O)Cn1c(=O)oc2ccccc21)c1cccc(C)c1`, the “hERG current change (%, negative = inhibition) at 10uM” value rises from -4.01% to 6.38%.

Compared with `Cn1nccc1CNC(=O)c1ccnn1C`, `COc1ccc2cc(C)c(SCC(=O)Nc3cc(C)on3)nc2c1` is lower in “hERG current change (%, negative = inhibition) at 10uM” value: 14.9% for the first, 6.5% for the second.

First: COc1ccc(COC(=O)C2=C(C)NC(=O)NC2c2cccc(OC)c2OC)cc1 (stereo not shown)
Second: CCOC(=O)COn1c(=O)c(-c2ccc(OC)cc2)[n+]([O-])c2ccccc21
The “hERG current change (%, negative = inhibition) at 10uM” value of the first is higher: 5.25% for the first, -1.13% for the second.

First: CCC(=O)Nc1ncc2c(n1)CC(c1ccco1)CC2=O (stereo not shown)
Second: Cc1ccc(Cl)cc1NC(=O)COC(=O)C1CC1
The “hERG current change (%, negative = inhibition) at 10uM” value of the first is higher: 7.92% for the first, -5.31% for the second.

First: COc1ccc(Cl)cc1NC(=O)COC(=O)C1CC1
Second: COc1ccc(Cl)cc1NC(=O)COC(=O)C1CCCCC1
The “hERG current change (%, negative = inhibition) at 10uM” value of the first is lower: -0.403% for the first, 7.15% for the second.

Going from `Cc1ccc(Cl)cc1NC(=O)COC(=O)C1CCCC1` to `Cc1ccc(Cl)cc1NC(=O)COC(=O)C1CCCCC1`, the “hERG current change (%, negative = inhibition) at 10uM” value rises from -75.8% to 7.48%.

Going from `O=C(OCc1ccccn1)C1CCN(C(=O)c2ccc(Cl)cc2)CC1` to `COc1ccc(COC(=O)C2CCN(C(=O)c3ccc(Cl)cc3)CC2)cc1F`, the “hERG current change (%, negative = inhibition) at 10uM” value falls from -36% to -52.2%.

First: COc1ccc(C)cc1NC(=O)COC(=O)C1CC1
Second: COc1ccc(C)cc1NC(=O)COC(=O)C1CCN(C(=O)c2ccc(Cl)cc2)CC1
The “hERG current change (%, negative = inhibition) at 10uM” value of the first is higher: 6.16% for the first, -79.1% for the second.

Going from `COc1ccc(OC)c(NC(=O)COC(=O)C2CCN(C(=O)c3ccc(Cl)cc3)CC2)c1` to `COc1ccc(C)cc1NC(=O)Nc1ccc(C(=O)N2CCCC2)cc1`, the “hERG current change (%, negative = inhibition) at 10uM” value rises from -71.1% to -23%.

Going from `Cl.NC(CO)C12CC3CC(CC(C3)C1)C2` (stereo not shown) to `N#CCCN1CCN(S(=O)(=O)c2ccc(S(=O)(=O)NC3CC3)cc2)CC1`, the “hERG current change (%, negative = inhibition) at 10uM” value falls from 9.97% to -1.76%.

Compared with `Cc1ccc(C(C(=O)NCc2ccco2)N(C(=O)CNC(=O)c2cccs2)c2ccc(C)cc2C)cc1` (stereo not shown), `O=C(NCc1ccco1)c1ccc(COCC(F)(F)C(F)F)cc1` is lower in “hERG current change (%, negative = inhibition) at 10uM” value: -10.3% for the first, -13.6% for the second.

First: CN1CCN(c2nc(-c3ccccc3)cc(C(F)(F)F)n2)CC1
Second: CC(C)n1c(N2CCN(C(=O)c3cccs3)CC2)nc2ccccc21
The “hERG current change (%, negative = inhibition) at 10uM” value of the first is higher: -19.1% for the first, -49.2% for the second.

Compared with `CCOc1ccc2c(c1)c(N=NC(N)=S)c(O)n2C`, `CC(C)(C)c1ccc(OCCOCCn2cnc3ccccc3c2=O)cc1` is lower in “hERG current change (%, negative = inhibition) at 10uM” value: 1.21% for the first, -36.8% for the second.

First: CC(C)Cc1nnc(NC(=O)C2CC(=O)N(Cc3ccccc3)C2)s1 (stereo not shown)
Second: Cc1ccccc1C(=O)NNC(=O)C1CC(=O)N(Cc2ccccc2)C1 (stereo not shown)
The “hERG current change (%, negative = inhibition) at 10uM” value of the first is lower: 0.385% for the first, 2.19% for the second.

Going from `COc1ccc(C(C#N)c2ccc(Cl)nn2)cc1` (stereo not shown) to `O=[N+]([O-])c1ccc(OCCn2cnc3ccccc32)cc1`, the “hERG current change (%, negative = inhibition) at 10uM” value falls from -2.07% to -68.1%.

Going from `Cc1ccc2[nH]c(=O)c3cc(C(=O)NCC4CCCO4)sc3c2c1` (stereo not shown) to `O=C(CSc1nnc(NC(=O)c2cccc(Cl)c2)s1)NCC1CCCO1` (stereo not shown), the “hERG current change (%, negative = inhibition) at 10uM” value rises from -3.5% to 20%.

First: CS(=O)(=O)Nc1ccc(C(=O)NC2CCCCC2)cc1
Second: CCOc1ccc(CCNC(=O)c2ccc(Cl)c(S(=O)(=O)N3CCOCC3)c2)cc1OCC
The “hERG current change (%, negative = inhibition) at 10uM” value of the first is higher: -0.845% for the first, -20.4% for the second.

Compared with `O=C(NCc1ccco1)C1CCN(c2ccc(S(=O)(=O)N3CCOCC3)cc2[N+](=O)[O-])CC1`, `C=CCNC(=O)C1CCN(c2ccc(S(=O)(=O)N3CCOCC3)cc2[N+](=O)[O-])CC1` is higher in “hERG current change (%, negative = inhibition) at 10uM” value: -70% for the first, -24% for the second.

Going from `CCCCN(C)C(=O)C1CCN(c2ccc(S(=O)(=O)N3CCOCC3)cc2[N+](=O)[O-])CC1` to `CCCN(CCC)C(=O)C1CCN(c2ccc(S(=O)(=O)N3CCOCC3)cc2[N+](=O)[O-])CC1`, the “hERG current change (%, negative = inhibition) at 10uM” value rises from -53.9% to -22.4%.

Compared with `CC(C)CNC(=O)C1CCN(c2ccc(S(=O)(=O)N3CCOCC3)cc2[N+](=O)[O-])CC1`, `COCCN(CCOC)C(=O)C1CCN(c2ccc(S(=O)(=O)N3CCOCC3)cc2[N+](=O)[O-])CC1` is higher in “hERG current change (%, negative = inhibition) at 10uM” value: -38.8% for the first, -35.5% for the second.

Compared with `O=C(CC(SCCO)c1ccc2c(c1)OCO2)c1cccs1` (stereo not shown), `O=C(c1cccs1)N1CCn2c1nc1ccccc12` is lower in “hERG current change (%, negative = inhibition) at 10uM” value: -16.7% for the first, -25.5% for the second.

Compared with `CCOc1cc(N2CCOCC2)c(OCC)cc1NC(=O)CCS(=O)(=O)c1ccc(Cl)cc1`, `CN1CCN(c2ccc(S(=O)(=O)N3CCOCC3)cc2NC(=O)CC(C)(C)C)CC1` is higher in “hERG current change (%, negative = inhibition) at 10uM” value: -35.5% for the first, 8.55% for the second.

Compared with `O=C(Nc1cccc(C(F)(F)F)c1)c1c(O)c2ccccc2[nH]c1=O`, `Cl.O=C(O)c1ccc(CNCc2ccc(F)cc2)cc1` is higher in “hERG current change (%, negative = inhibition) at 10uM” value: 16% for the first, 16.4% for the second.

Compared with `CCN(CC)CCCN=Cc1c(O)n(CCc2ccc(F)cc2)c(=O)[nH]c1=O`, `CCN(CC)CCCN=Cc1c(O)n(Cc2ccc(F)cc2)c(=O)[nH]c1=O` is higher in “hERG current change (%, negative = inhibition) at 10uM” value: -56.1% for the first, -33.7% for the second.

Going from `CN(C)CCCN=Cc1c(O)n(CCc2ccc(F)cc2)c(=O)[nH]c1=O` to `CN(C)CCN=Cc1c(O)n(CCC2=CCCCC2)c(=O)[nH]c1=O`, the “hERG current change (%, negative = inhibition) at 10uM” value falls from 15.2% to -24.2%.

First: O=c1[nH]c(=O)n(CCC2=CCCCC2)c(O)c1C=NCCN1CCNCC1
Second: CCN(CC)CCN=Cc1c(O)n(CCC2=CCCCC2)c(=O)[nH]c1=O
The “hERG current change (%, negative = inhibition) at 10uM” value of the first is higher: -11.7% for the first, -65.6% for the second.

Going from `CC(=O)Nc1ccc(S(=O)(=O)/N=C2\SCCN2S(=O)(=O)c2ccc(NC(C)=O)cc2)cc1` to `CC(C)Cn1c(SCC(=O)N2CCN(S(=O)(=O)c3ccccc3)CC2)nc2ccccc21`, the “hERG current change (%, negative = inhibition) at 10uM” value rises from -5.46% to 0.539%.

First: C=CCSc1nsc(NC(=O)Nc2ccc(F)cc2)n1
Second: Cc1nc(C(C)NC(=O)c2cc(COc3ccc(F)c(F)c3)on2)cs1 (stereo not shown)
The “hERG current change (%, negative = inhibition) at 10uM” value of the first is higher: 22.1% for the first, -11.2% for the second.

Compared with `COc1cc(-c2nnc(SCC3(c4ccc(Br)cc4)OCCO3)o2)cc(OC)c1OC`, `COc1cc2c(cc1OC)C1=C(C#N)CC/C(=N\S(=O)(=O)c3ccccc3)N1CC2` is lower in “hERG current change (%, negative = inhibition) at 10uM” value: -9.92% for the first, -33.1% for the second.

First: c1ccc(OCCn2cnc3ccccc32)cc1
Second: O=c1c2ccccc2ncn1CCOCCOc1ccc([N+](=O)[O-])cc1
The “hERG current change (%, negative = inhibition) at 10uM” value of the first is higher: -9.08% for the first, -64.3% for the second.

Going from `Cc1c(C(=O)OC(C)C)sc(NC(=O)c2cccnc2)c1C#N` to `CCOC(=O)Cc1csc(NC(=O)c2sc3nc4cc(C)ccc4cc3c2N)n1`, the “hERG current change (%, negative = inhibition) at 10uM” value falls from 18.3% to -6.55%.

Going from `CCn1c(N2CCN(C(=S)NCCc3ccccc3)CC2)nc2ccccc21` to `CC(C)Cn1c(N2CCN(C(=O)/C=C/c3ccccc3)CC2)nc2ccccc21`, the “hERG current change (%, negative = inhibition) at 10uM” value falls from -50% to -69.1%.

First: Cc1nnc2c(N3CCN(C(=O)c4ccco4)CC3)nc3ccccc3n12
Second: CC(C)Cn1c(N2CCN(C(=O)c3cccs3)CC2)nc2ccccc21
The “hERG current change (%, negative = inhibition) at 10uM” value of the first is higher: -33.1% for the first, -73.6% for the second.

First: O=C(Cn1c(N2CCN(c3ccccc3)CC2)nc2ccccc21)c1ccccc1
Second: O=C(Cn1c(N2CCN(C/C=C/c3ccccc3)CC2)nc2ccccc21)c1ccccc1
The “hERG current change (%, negative = inhibition) at 10uM” value of the first is higher: -16.1% for the first, -51.2% for the second.

Going from `CC1CCN(c2nc3ccccc3n2CC(=O)c2ccccc2)CC1` to `CC(C)Cn1c(/C=C/c2ccccc2)nc2ccccc21`, the “hERG current change (%, negative = inhibition) at 10uM” value falls from 56% to -42.2%.
